Experimental data: PubChem BioAssay (NCI)
About 83,000 compounds went through this panel and 20% of them were active in at least one assay; those are over-represented in the sample as a whole.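 Interpretation: 100, growth as untreated; towards 0, rising growth inhibition; 0, no net growth; 0 to -100, cell death. Compounds scoring below 10 were considered active.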 Calls of active or inactive are those of the source.

The compounds below were run on T-47D breast (assay: NCI-60 one-dose screen, 48 h (100 = growth as untreated, 0 = no growth, -100 = all killed)). Settings: 10 µM unless noted.

Structure (SMILES) | growth
Cc1cc(C)cc(NC(=O)Cn2cc(COn3nnc4ccccc43)nn2)c1 | 100% (inactive)
CC(=O)Nc1cccc(Nc2nc(NCc3ccccc3)c3ccccc3n2)c1 | -60.1% (active)
Clc1cccc(Cl)c1/C=C/c1cc(/C=C/c2ccc(Br)cc2)c2ccccc2n1 | 81.2% (inactive)
Cn1cc(-c2cc3nc(-c4cn(C)c5ncc(Br)cc45)cc(N)n3n2)c2ccccc21 | -40.9% (active)
N#Cc1c(-c2ccccc2Cl)cc(-c2c[nH]c3ccccc23)[nH]c1=O | 65% (inactive)

These compounds were tested on BT-549 breast in the same assay as above. Settings: 10 µM unless noted.

Structure (SMILES) | growth
Cc1ccc(S(=O)(=O)c2nc(S(=O)(=O)c3ccc(C)cc3)c(N3CCC(O)CC3)s2)cc1 | 49.5% (inactive)
Cc1sc2c(c1C)C(c1ccc(Cl)cc1)=N[C@@H](CC(=O)NCCCCCNC(=O)COc1ccc(C3CCC(=O)NC3=O)cc1)c1nnc(C)n1-2 (stereo partly drawn) | -0.134% (active)
COc1ccc2c(c1)C(=N/N=C(\C)c1ccc(OC)c(S(N)(=O)=O)c1)C(=O)N2 | 59% (inactive)
COc1cc2oc(-c3cccc(C(=O)Nc4ccc(Cl)cc4)c3)cc(=O)c2c(OCCNC(=O)[C@H](CCC(=O)OC(C)(C)C)NC(=O)OC(C)(C)C)c1OC | 100% (inactive)
COc1ccc(-c2nc3cc(C)ccc3n2CC(=O)N=Nc2c(O)[nH]c3ccc(Cl)cc23)cc1 | -43.7% (active)
C=CC[N+](C)(C)CCn1c2ccccc2c2nc3cc(C)c(C)cc3nc21 | 54.6% (inactive)
O=C(c1ccc(OCCN2CCOCC2)cc1)C1[C@H](c2ccc(Cl)cc2)[C@@H](c2ccccc2)NC12C(=O)Nc1ccc(Br)cc12 (stereo partly drawn) | 54.1% (inactive)
N#Cc1c(-c2ccc(Br)cc2)nc2n[nH]c(-c3ccc(Br)cc3)c2c1-c1ccc(F)cc1 | 107% (inactive)
Cc1ccccc1[C@H]1C(C(=O)c2ccc(Cl)cc2)C2(N[C@@H]1c1ccccc1)C(=O)Nc1ccc(Cl)cc12 (stereo partly drawn) | -29.4% (active)
COc1cc(C2CC(c3cc(OC)c(OC)c(OC)c3)=NN2C(C)=O)ccc1OCc1ccccc1 (stereo not drawn) | 17.4% (inactive)
Cc1cccc(NC(=O)[C@]23CCC(C)(C)CC2C2=CCC4[C@@]5(C)C[C@@H](O)[C@H](O)[C@@](C)(CO)C5CC[C@@]4(C)[C@]2(C)CC3)c1 (stereo partly drawn) | 8.83% (active)
CC12CC[C@@H]3[C@]4(C)COC(c5cn[nH]c5-c5ccc(Cl)cc5)O[C@@H]4CC[C@@]3(C)[C@@H]1CC(C1=CCOC1=O)O2 (stereo partly drawn) | 5.38% (active)
S=c1c2ccccc2nc2n1CCc1c-2[nH]c2ccccc12 | 49.9% (inactive)
CCCCSc1nc(NCCc2c[nH]c3ccccc23)c(C#N)c(-c2ccccc2)n1 | 70.2% (inactive)
CC(C)c1sc(NC(=O)c2cc(NC(=O)c3cc(NC(=O)c4cscn4)cn3C)cn2C)nc1C(=O)NCCCN(C)C | -7.36% (active)
CC(=O)Nc1ccc(-n2cnc3ccc(-c4ccc(O)cc4)cc32)cc1 | 51.4% (inactive)
Cc1ccc(NCC(=O)Cn2cc(COc3ccc(C=Nc4cnc5ccccc5c4)cc3)nn2)cc1 | 115% (inactive)
Cc1ccc([C@H]2C(C(=O)c3ccc(Cl)cc3)C3(N[C@@H]2c2ccccc2)C(=O)Nc2ccc(Br)cc23)cc1 (stereo partly drawn) | 96.3% (inactive)
Cn1cc(-c2nnc(N)nc2-c2c[nH]c3ccc(Br)cc23)c2cc(Br)cnc21 | 50.2% (inactive)
O=C(c1ccccc1)c1ccc2nc(-c3ccc(F)cc3)[nH]c2c1 | 40.1% (inactive)
COc1ccc(-c2nc(SCC(C)C)nc(NCCc3c[nH]c4ccccc34)c2C#N)cc1 | 80.8% (inactive)
S=C(Nc1ccccc1)Nc1ccc(OCc2nc3ccccc3[nH]2)cc1 | 49.4% (inactive)
O=C(/C=C/Nc1ccc(Cl)cc1)c1ccc2c(c1)Nc1ccccc1S2 | 24.6% (inactive)
COc1ccc(C(=O)/C=C/c2ccc(OCc3ccc(F)cc3)c(OC)c2)cc1OC | -1.79% (active)
COc1c(F)ccc(C(=O)Nc2ccc3nc(NC(=O)C4CCCN(S(=O)(=O)c5cccc(C(F)(F)F)c5)C4)sc3c2)c1F (stereo not drawn) | 54.3% (inactive)
Cn1cc(-c2cc(N)n3nc(-c4c[nH]c5ccccc45)cc3n2)c2cccnc21 | 71.8% (inactive)
Cc1ccc(C(=O)CSc2nc3ccc(C)cc3c(=O)n2-c2ccc(F)cc2)cc1 | 73.9% (inactive)
O=C(NNc1ccccc1)n1c(=O)c2ccccc2c(=O)n1-c1ccccc1 | 90% (inactive)
